From PubChem
MARV entry inh: blocks Marburg virus binding to or entry into cells. Potency, µM (highest dose often 37.8 µM), inactives show at the top dose activity change, negative = inhibition, most hits filed as inhibitors. Marburg virus pseudotyped entry inhibition, cell reporter. AID 540276. 300,000 compounds, 1.8% hits; calls by dose curve; tested in HEK293 cells; also: potency is read from the fitted curve at half-maximal effect; % is scaled to controls: 0 for no effect and ±100 for the full control effect
CHX counter: counter-screen for Shiga toxin inhibitors: cycloheximide protein synthesis inhibition | cell reporter, cycloheximide protein synthesis inhibition counterscreen | max response, % | 300,000 compounds, 12% hits; in the data active = max response mostly above about 13%, no sharp cut-off; inactive = mostly below about 14%; also: read at 38.3 µM for the half of the compounds with a filed dose; 0% is about no effect
FMDV inh: foot and mouth disease virus antiviral activity. 410,000 compounds, 1.2% hits. FMDV antiviral cell-based qHTS. AID 1159524. Potency, µM (series often up to 57.9 µM), inactives show top-dose activity change, negative = inhibition, most hits filed as inhibitors; calls by dose curve; tested in HEK293T cells; also: read-out not given here; potency is read from the fitted curve at half-maximal effect; % is scaled to controls: 0 for no effect and ±100 for the full control effect; nearly all actives have a fitted effect of over 45% in size
Shiga inhibitor: blocks Shiga toxin action in Vero cells. inhibition, % at 38.7 µM. Vero cells, Shiga toxin protein synthesis inhibition reporter. 290,000 compounds, 9.2% hits; in the data active = inhibition mostly above about 28%, no sharp cut-off; inactive = mostly below about 43%; also: 0% is about no effect
HCV inhibitor: HCV inhibition | Huh7.5.1 HCVcc-Cre infection, luciferase reporter, 44 h | Potency, µM (top dose mostly 41.8 µM), for the others: at the top dose activity change, negative = inhibition, actives largely listed as inhibitors | 340,000 compounds, 3.4% hits; active = well fitted inhibition curve with a large enough effect; inconclusive = small, poorly fitted or top-dose-only effect, or another doubt; inactive = no such curve, though single readings can be large or run the other way; also: potency is read from the fitted curve at half-maximal effect; % is scaled to controls: 0 for no effect and ±100 for the full control effect
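Seed cells (1,000/well) for 4 h; treat with compound and infect with HCVcc-Cre, moi about 0.5. Incubate 44 h, then detect luciferase activity.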
LASV entry inh: blocks Lassa virus binding to or entry into cells; 300,000 compounds, 1.2% hits; Potency, µM (doses to about 37.9 µM), for the others: at the highest dose activity change, negative = inhibition, most hits filed as inhibitors; Lassa virus pseudotype entry inhibition, cell reporter; AID 540256; calls by dose curve; tested in HEK293 cells; also: potency is read from the fitted curve at half-maximal effect; % is scaled to controls: 0 for no effect and ±100 for the full control effect; nearly all actives have a fitted effect of over 50% in size
Active calls of the source: *; [ ] = dose if it differs, or a comment. Most compounds without a hit are left out; they make up all but 13% or so of the library.

Screening CN(Cc1ccc(Cl)cc1)C(=O)c1[nH]c(C(F)(F)F)nc1-c1ccccc1 returned FMDV inh -0.7%.
O=C(CSc1c(Cl)cccc1Cl)N1CCC(c2nc3ccccc3s2)CC1 was read as MARV entry inh inconclusive, CHX counter -2.7, FMDV inh inconclusive, Shiga inhibitor -10.4, HCV inhibitor inconclusive and LASV entry inh -16.9%.
For O=C(N/N=C/C=C/c1ccccc1)c1cccc(Br)c1 the results were MARV entry inh inconclusive, CHX counter 8.9, FMDV inh 18.1%, Shiga inhibitor 25.3, HCV inhibitor inconclusive and LASV entry inh 17.1%.
For O=C(CSc1nncc2ccccc12)N1CCCCC1 the results were MARV entry inh 0.9%[46.1 µM], CHX counter 44.9*, FMDV inh -5.6%, Shiga inhibitor 40.4, HCV inhibitor -6.3% and LASV entry inh 16.4%[46.1 µM].
COc1cc(C(=O)NC2CC3CCCC(C2)N3CC(=O)Nc2ccccc2)cc(OC)c1OC (stereo not given) was read as MARV entry inh inconclusive, CHX counter 1.5, FMDV inh -10.6%, Shiga inhibitor -15.7, HCV inhibitor -6.1% and LASV entry inh -0.7%.
`CC(=O)Nc1ccc(S(=O)(=O)N(C)CC(=O)Nc2ccccc2N2CCOCC2)cc1` gave MARV entry inh -4.6%, CHX counter -3.4, FMDV inh -16.2%, Shiga inhibitor -15.4, HCV inhibitor 13.1% and LASV entry inh -0.2%.
`Cc1ccc(NC(=O)CC2COc3ccccc3O2)cc1` (stereo not given) gave MARV entry inh 28.4%, CHX counter 30.8*, FMDV inh 43.3%, Shiga inhibitor 53.7*, HCV inhibitor 6.1% and LASV entry inh -3.1%.
`O=C(Nc1ncc([N+](=O)[O-])s1)c1ccccc1Br` gave CHX counter 49.6*, FMDV inh 16.9%, Shiga inhibitor 65.1* and HCV inhibitor -2.3%.
Screening CCCCC[C@]12Cc3cc(OC)c(OC)cc3[C@H](O1)c1c(cc(C)oc1=O)O2 returned CHX counter -3.0 and Shiga inhibitor inactive.
c1ccc(-c2noc(C34CC5CC(CC(C5)C3)C4)n2)nc1 was read as MARV entry inh -9.0%[46.1 µM], CHX counter 33.7*, FMDV inh 30.9%, Shiga inhibitor 99.7*, HCV inhibitor 7.2% and LASV entry inh inconclusive.
`[O-]c1n[n+](-c2ccc(Cl)cc2)cc2ccccc12` gave MARV entry inh -12.1%[14.2 µM], CHX counter -1.8, FMDV inh 5.7%, Shiga inhibitor 5.6, HCV inhibitor 21.9% and LASV entry inh -13.3%.
O=C(O)CN1C(=O)/C(=C\c2ccccc2OCc2ccc(Cl)cc2Cl)SC1=S was read as MARV entry inh -15.4%[46.1 µM], CHX counter 15.8*, FMDV inh 25.1µM*, Shiga inhibitor 38.3*, HCV inhibitor 30.1% and LASV entry inh 9.4%[46.1 µM].
`COc1ccccc1-c1nc(C#N)c(N2CCN(Cc3ccccc3)CC2)o1` gave MARV entry inh -22.9%, CHX counter 10.4, FMDV inh inconclusive, Shiga inhibitor 15.5, HCV inhibitor 11.2µM* and LASV entry inh -21.7%.
For O=C(Nc1ccc(CN2CCS(=O)(=O)CC2)cc1)c1ccc(Cl)cc1 the results were MARV entry inh -18.8%[46.1 µM], CHX counter 15.6*, FMDV inh -21.4%, Shiga inhibitor 37.8, HCV inhibitor 10µM* and LASV entry inh -21.1%.
For C=CCN1C(=O)N(c2ccc(Cl)cc2)C(=O)C1CC(=O)Nc1ccc(F)cc1 (stereo not given) the results were CHX counter -3.4, FMDV inh -16.6%, Shiga inhibitor -17.0 and HCV inhibitor -7.6%.
For CC(C)CN1C(=O)c2ccc(C(=O)Nc3ccccc3C(=O)O)cc2C1=O the results were MARV entry inh inconclusive, CHX counter 55.1*, FMDV inh 0.0%, Shiga inhibitor 71.1*, HCV inhibitor 17.9% and LASV entry inh inconclusive.
For CCOC(=O)CC(=O)CSc1nc2ccc(C)cc2cc1C#N the results were MARV entry inh 28.3%, CHX counter 37.2*, Shiga inhibitor 106.9*, HCV inhibitor 11.0% and LASV entry inh 0.0%.
`CCCn1c(CCC(=O)O)nc2cc(S(=O)(=O)N(CC)CC)ccc21` gave CHX counter 3.4, FMDV inh 0.3%, Shiga inhibitor -9.6 and HCV inhibitor 12.6%.
For C/C(N)=C(/C#N)C(=O)COC(=O)c1cccc2ccccc12 the results were MARV entry inh 9.4%, CHX counter 37.4*, FMDV inh 42.2%, Shiga inhibitor 94.8*, HCV inhibitor inconclusive and LASV entry inh -4.3%.
Screening Cn1c(N)c(C(=O)c2cc(-c3ccncc3)nc3ccccc23)c(=O)n(C)c1=O returned MARV entry inh -1.7%, CHX counter 3.8, FMDV inh 24.2%, Shiga inhibitor -7.8, HCV inhibitor -14.2% and LASV entry inh 0.2%.
CC(C)c1ccc(N2CC(C)(C)C2=O)cc1 was read as MARV entry inh 0.2%[46.1 µM], CHX counter 28.9*, FMDV inh 31.7%, Shiga inhibitor 74.2*, HCV inhibitor 7.5% and LASV entry inh -15.7%.
Cc1ccc(C(=O)N2c3ccccc3N(Cc3ccccc3)C(=O)C2(C)C)cc1 was read as MARV entry inh inconclusive, CHX counter -3.7, Shiga inhibitor 8.8, HCV inhibitor 11.2µM* and LASV entry inh inconclusive.
For Cc1ccc(OC(=O)c2ccc(S(=O)(=O)N(C)C)cc2)c(-n2nc3ccccc3n2)c1 the results were MARV entry inh -12.4%, CHX counter 34.0*, FMDV inh 2.5%, Shiga inhibitor 80.7*, HCV inhibitor -10.9% and LASV entry inh -13.0%.
CCC(=O)N(CC(=O)Nc1sc(C)c(C)c1C(N)=O)C1CCCC1 was read as MARV entry inh -14.8%[46.1 µM], CHX counter 3.0, FMDV inh -1.1%, Shiga inhibitor 19.9, HCV inhibitor -10.3% and LASV entry inh 4.3%.
For COc1ccc(CCNC(=O)CCn2c(SCC#N)nc3ccccc3c2=O)cc1OC the results were MARV entry inh inconclusive, CHX counter -0.8, FMDV inh 8.2%, Shiga inhibitor -6.1, HCV inhibitor 12.6µM* and LASV entry inh -29.9%.
For CSC1=NSC2=NC(=O)/C(=C/c3coc4ccccc4c3=O)C(=N)N12 the results were MARV entry inh inconclusive, CHX counter 17.4, FMDV inh inconclusive, Shiga inhibitor 47.5*, HCV inhibitor 5.2% and LASV entry inh 15.0%.
For O=C(NNC(=O)c1ccc(-c2ccccc2)cc1)c1ccccc1 the results were MARV entry inh 18.1%, CHX counter 20.4*, FMDV inh 30.8%, Shiga inhibitor 67.0*, HCV inhibitor inconclusive and LASV entry inh 12.5%.
`NCC12CC3CC(C1)CC(CN)(C3)C2` gave MARV entry inh 18.3µM*, CHX counter -10.0, FMDV inh -15.7%, Shiga inhibitor -11.6, HCV inhibitor -1.0% and LASV entry inh -11.8%.
For CC1Cc2cc(/C(O)=C3/C(=O)C(=O)N(CC4CCCO4)C3c3ccco3)ccc2O1 (stereo not given) the results were MARV entry inh 16.2%, CHX counter 41.3*, FMDV inh 3.3%, Shiga inhibitor 74.3*, HCV inhibitor 6.2% and LASV entry inh 17.5%.
`Cc1ccc(OC(=O)c2cccc(S(=O)(=O)N3CCCC3)c2)c(-n2nc3ccccc3n2)c1` gave MARV entry inh -0.3%, CHX counter 68.9*, FMDV inh 38.5%, Shiga inhibitor active, HCV inhibitor 0.8% and LASV entry inh 19.0%.
`Cc1cccc(C(=O)NNC(=O)c2ccc(-c3ccccc3)cc2)c1` gave MARV entry inh -28.2%, CHX counter -0.6, FMDV inh 14.9%, Shiga inhibitor -8.5, HCV inhibitor -11.8% and LASV entry inh -15.1%.
